An excerpt weighted towards active compounds, which were near 0.19% of everything screened.
Bfl-1 Bim block = inhibitors of Bim binding to Bfl-1, primary screen, biochemical, multiplexed, bead-based flow cytometry; Bcl-2-related protein A1 (Homo sapiens), Q16548; Bim-Bfl-1 binding inhibition; inhibition, % at 10 µM; 190,000 tested, 0.12% active;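 note: 0% = wells without compound plus tracer and 100% = blocker peptide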
Bim-Bcl-W = inhibitors of Bim binding to Bcl-W, primary screen, biochemical, multiplexed, bead-based flow cytometry. Bcl-2-like protein 2 (Homo sapiens), Q92843. Bim peptide-Bcl-W binding. inhibition, % at 10 µM. 190,000 tested, 0.02% active;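 note: 0% = bound tracer without compound and 100% = peptide blocker; higher means less fluorescent Bim peptide bound to Bcl-W beads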
Target sequence (Q92843 whole entry, looked up): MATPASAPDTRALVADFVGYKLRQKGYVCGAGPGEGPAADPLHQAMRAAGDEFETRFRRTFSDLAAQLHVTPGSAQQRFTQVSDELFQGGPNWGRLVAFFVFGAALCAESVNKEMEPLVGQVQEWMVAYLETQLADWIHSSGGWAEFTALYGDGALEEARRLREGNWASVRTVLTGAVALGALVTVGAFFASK
Bim-Bcl-2 = inhibitors of Bim-Bcl-2 binding, primary screen, biochemical, multiplexed, human Bcl-2 family. inhibition, % at 10 µM. Bead-based flow cytometry, Bim peptide-Bcl-2 binding. 190,000 tested, 0.06% active. Apoptosis regulator Bcl-2 (Homo sapiens), P10415. AID 950, 2007; in the data active = inhibition above about 40%;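 note: 0% = no compound wells with probe peptide and 100% = reference peptide inhibitor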
Bim-Bcl-B = inhibitors of Bim-Bcl-B binding, primary screen, biochemical, multiplexed, human Bcl-2 family; inhibition, % at 10 µM; bead-based flow cytometry, Bim peptide-Bcl-B binding; Bcl-2-like protein 10 (Homo sapiens), Q9HD36; 190,000 tested, 0.073% active; AID 951, 2007;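 note: 0% = tracer peptide without compound and 100% = reference inhibitor peptide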
Bim-Bcl-XL = inhibitors of Bim-Bcl-XL binding, primary screen, biochemical, multiplexed, bead flow cytometry, human Bcl-XL; Bcl-2-like protein 1 (Homo sapiens), Q07817; Bim peptide-Bcl-XL binding, fluorescence; inhibition, % at 10 µM; 190,000 tested, 0.04% active
Bim-BclXL dose = Bim-Bcl-XL interaction inhibitors, hit retest, confirmation, biochemical, dose response, multiplexed, HTS hits. inhibition of binding at 100 µM. bead-based flow cytometry, Bim-Bcl-XL binding. AID 2084, 2009. 40 tested, under 10 active. shares compounds with Bfl-1 Bim block; call rule not given here
Starred values were filed as active, the others as inactive; . = not tested or not shown. Cut-off read from the data, not from the text of the source, unless noted: active = inhibition above about 40%.

SMILES | Bfl-1 Bim block | Bim-Bcl-W | Bim-Bcl-2 | Bim-Bcl-B | Bim-Bcl-XL | others
CC(C)(C)C(=O)NC1CCSC1=O (stereo unspecified) | -4 | -4 | -3 | -4 | -4
COc1ccc(C2CN(C)CC2C(=O)c2ccc(F)cc2)cc1Cl (stereo unspecified) | 59* | 2 | 81* | 77* | 4
Cc1ccc2c(c1)C1CN(C)CCC1N2C(=O)Nc1cccc(Cl)c1 (stereo unspecified) | . | 16 | 85* | . | 19
O=C1NC(=O)C2(Cc3c(nc4ccccn4c3=O)N3CCCCCC32)C(=O)N1Cc1ccccc1 (stereo unspecified) | -1 | 0 | 4 | 59* | -4 | Bim-BclXL dose=3.8
Cc1ccc(S(=O)(=O)N(C)C)cc1NC(=O)C(C)[N+]12CCN(CC1)CC2 (stereo unspecified) | -4 | -3 | -4 | 0 | 0
CN1CC(C(=O)c2ccc(F)cc2)C(c2c(F)cccc2Cl)C1 (stereo unspecified) | 5 | 5 | 0 | 0 | 7
O=S(=O)(c1ccccc1)N1CC1c1ccccc1 (stereo unspecified) | -2 | -4 | -7 | -10 | -7
Cc1ccc2c(c1)C1CN(C)CCC1N2C(=S)Nc1cccnc1 (stereo unspecified) | -4 | -1 | -3 | -7 | -2
Cc1ccc(-c2nc(N3CCOCC3)s[n+]2-c2ccccc2)cc1 | 53* | 4 | 13 | -42 | 11
COC(=O)C1C2c3ccccc3OC1(C)N=c1s/c(=C/c3cnn(C)c3C)c(=O)n12 (stereo unspecified) | 11 | 19 | 27 | 73* | 18

Bioassay records from PubChem.
